Records with an inconclusive call do not appear. Calls of active or inactive are those of the source. Rule for the calls, unless noted: active = hit-call score of the fitted dose curve at least 0.9, where 1 is the maximum; inconclusive = response in the unintended direction; inactive = score below 0.9.
What was measured:
[1] = target: Bile acid receptor (Homo sapiens) (UniProt Q96RI1); experiment: ATG_FXR_TRANS: Attagene TRANS-FACTORIAL HepG2 Assay for Farnesoid X Receptor (FXR) (AID 2282979); settings: HepG2 Attagene TRANS FXR-GAL4 reporter transcription;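 note: hits raise reporter mRNA above DMSO so AC50 marks FXR activation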
Outline: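 HepG2 cells transiently transfected with reporter constructs in which a chimeric FXR-GAL4 protein drives a GAL4-UAS reporter; 24 h compound exposure. Reporter mRNA measured by RT-PCR, FAM labelling, HpaI digestion and capillary electrophoresis; gain-of-signal versus DMSO.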

[2] = target: Hepatocyte nuclear factor 4-alpha (Homo sapiens) (UniProt P41235); experiment: ATG_HNF4a_TRANS: Attagene TRANS-FACTORIAL HepG2 Assay for human Hepatocyte Nuclear Factor 4 alpha (HNF4a) (AID 2282982); settings: HepG2 HNF4a transactivation reporter, mRNA readout
Outline: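 Gain-of-signal mRNA induction, relative to DMSO vehicle, was read after 24 h compound treatment of HepG2 cells bearing transfected GAL4-UAS reporters. Detection used RT-PCR, 6-FAM primer extension and capillary electrophoresis.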

[3] = target: Transcriptional activator Myb (Homo sapiens) (UniProt P10242); experiment: ATG_Myb_CIS: Attagene CIS-FACTORIAL HepG2 Assay for human Myeloblastosis (Myb) Proto-Oncogene Transcription Factor (AID 2282986; active = hit-call score of the fitted dose curve at least 0.9, where 1 is the maximum; inactive = score below 0.9); settings: HepG2 Attagene CIS-FACTORIAL Myb reporter transcription; actives raise or lower the signal
Outline: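 After 24 h of compound dosing, total RNA from transfected HepG2 cells is reverse-transcribed and the reporter sequences amplified, labeled and separated by capillary electrophoresis. Values come from bidirectional fitting against DMSO.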

[4] = target: Oxysterols receptor LXR-beta (Homo sapiens) (UniProt P55055); experiment: ATG_LXRb_TRANS: Attagene TRANS-FACTORIAL HepG2 Assay for human Liver X Receptor beta (LXRb) (AID 2282981); settings: HepG2 Attagene TRANS GAL4-LXRb reporter, mRNA
Outline: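 Gain-of-signal mRNA reporter endpoint, DMSO as negative control. Transiently transfected HepG2 cells carrying the NR-Gal4 chimera and GAL4-UAS reporter units were treated 24 h; transcripts quantified by RT-PCR and capillary electrophoresis fluorescence.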

[5] = ATG_M_06_TRANS: Attagene TRANS-FACTORIAL HepG2 Assay for M06 Transcription Factor (Internal Marker) (AID 2282983); settings: HepG2 Attagene TRANS M06 internal marker reporter
Outline: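 HepG2 cells transiently transfected with multiplexed GAL4-UAS reporter transcription units; after 24 h compound exposure, reporter mRNA measured by RT-PCR, FAM-labelled primer extension, HpaI digestion and capillary electrophoresis. Gain-of-signal fitted versus DMSO baseline; background control readout.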

[6] = ATG_M_32_TRANS: Attagene TRANS-FACTORIAL HepG2 Assay for M32 Transcription Factor (Internal Marker) (AID 2282984); settings: HepG2 Attagene TRANS M32 internal marker reporter
Outline: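 Capillary electrophoresis of 6-FAM-labelled reporter fragments gives the signal; data fitted for gain over DMSO negative control. Source: HepG2 cells bearing transient multiple reporter transcription units, 24 h exposure.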

[7] = target: Nuclear receptor subfamily 4 group A member 2 (Homo sapiens) (UniProt P43354); experiment: ATG_NURR1_TRANS: Attagene TRANS-FACTORIAL HepG2 Assay for human Nuclear Receptor Related Protein 1 (NURR1) (AID 2282985); settings: HepG2 Attagene TRANS reporter, mRNA readout
Outline: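 HepG2 / transient MRTU transfection / 24 h compound exposure / RT-PCR + CE fluorescence of reporter mRNA / gain-of-signal vs DMSO.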

[8] = target: Oxysterols receptor LXR-alpha (Homo sapiens) (UniProt Q13133); experiment: ATG_LXRa_TRANS: Attagene TRANS-FACTORIAL HepG2 Assay for human Liver X Receptor alpha (LXRa) (AID 2282980); settings: HepG2 Attagene TRANS reporter, LXRa transactivation
Outline: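 HepG2 cells were transiently transfected with multiplexed reporter units driven by chimeric LXRa–GAL4 fusion proteins, then dosed for 24 h. Reporter mRNA was quantified by RT-PCR, fluorescent labelling and capillary electrophoresis; gain of signal fitted against DMSO baseline.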

Measured: AC50

Sequence of Oxysterols receptor LXR-beta (Homo sapiens) (P55055 whole entry, looked up, the tested form may be a part): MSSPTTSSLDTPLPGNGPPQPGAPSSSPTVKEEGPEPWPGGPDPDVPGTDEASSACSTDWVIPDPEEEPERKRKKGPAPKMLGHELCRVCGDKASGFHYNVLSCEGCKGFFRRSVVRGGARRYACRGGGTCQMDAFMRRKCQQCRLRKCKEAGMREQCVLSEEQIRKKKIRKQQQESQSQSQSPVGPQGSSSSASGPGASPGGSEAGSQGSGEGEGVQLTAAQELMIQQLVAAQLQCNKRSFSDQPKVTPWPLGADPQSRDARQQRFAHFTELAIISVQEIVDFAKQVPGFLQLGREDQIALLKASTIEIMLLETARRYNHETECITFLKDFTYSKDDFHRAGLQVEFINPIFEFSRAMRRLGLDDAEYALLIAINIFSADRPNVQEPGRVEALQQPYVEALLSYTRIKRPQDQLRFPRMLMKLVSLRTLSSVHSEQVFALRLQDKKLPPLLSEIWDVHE
Sequence of Transcriptional activator Myb (Homo sapiens) (P10242 whole entry, looked up): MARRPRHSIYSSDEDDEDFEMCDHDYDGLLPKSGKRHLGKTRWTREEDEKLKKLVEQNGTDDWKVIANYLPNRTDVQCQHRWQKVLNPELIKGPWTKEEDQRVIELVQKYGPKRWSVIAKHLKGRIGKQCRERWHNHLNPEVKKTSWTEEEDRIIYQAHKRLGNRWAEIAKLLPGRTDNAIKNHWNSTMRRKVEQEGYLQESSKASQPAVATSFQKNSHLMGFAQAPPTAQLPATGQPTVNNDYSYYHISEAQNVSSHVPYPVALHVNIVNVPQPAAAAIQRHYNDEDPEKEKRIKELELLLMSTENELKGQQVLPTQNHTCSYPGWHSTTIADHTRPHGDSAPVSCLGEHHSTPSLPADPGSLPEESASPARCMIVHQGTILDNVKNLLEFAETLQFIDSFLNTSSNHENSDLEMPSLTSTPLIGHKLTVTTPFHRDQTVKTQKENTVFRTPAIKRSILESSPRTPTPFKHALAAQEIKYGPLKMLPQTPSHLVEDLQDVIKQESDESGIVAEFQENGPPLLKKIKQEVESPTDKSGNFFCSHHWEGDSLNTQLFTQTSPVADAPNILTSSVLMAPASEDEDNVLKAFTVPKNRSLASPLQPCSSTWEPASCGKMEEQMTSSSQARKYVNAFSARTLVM
Sequence of Nuclear receptor subfamily 4 group A member 2 (Homo sapiens) (P43354 whole entry, looked up): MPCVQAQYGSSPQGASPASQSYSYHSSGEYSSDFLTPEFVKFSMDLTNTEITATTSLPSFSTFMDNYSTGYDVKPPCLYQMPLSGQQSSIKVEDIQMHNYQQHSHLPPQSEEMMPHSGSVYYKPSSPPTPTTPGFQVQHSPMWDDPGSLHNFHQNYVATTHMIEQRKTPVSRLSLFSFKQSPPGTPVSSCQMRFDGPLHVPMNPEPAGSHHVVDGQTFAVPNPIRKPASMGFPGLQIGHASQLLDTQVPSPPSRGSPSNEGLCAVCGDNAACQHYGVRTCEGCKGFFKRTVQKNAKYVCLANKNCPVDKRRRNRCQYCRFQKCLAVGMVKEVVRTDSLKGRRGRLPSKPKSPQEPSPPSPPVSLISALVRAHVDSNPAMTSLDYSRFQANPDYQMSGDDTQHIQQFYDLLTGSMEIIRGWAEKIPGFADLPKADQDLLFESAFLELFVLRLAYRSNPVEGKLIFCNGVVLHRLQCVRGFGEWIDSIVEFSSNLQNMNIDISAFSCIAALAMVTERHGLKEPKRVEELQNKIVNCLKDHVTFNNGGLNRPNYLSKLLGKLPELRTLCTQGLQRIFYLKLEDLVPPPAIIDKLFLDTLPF
Sequence of Oxysterols receptor LXR-alpha (Homo sapiens) (Q13133 whole entry, looked up, the tested form may be a part): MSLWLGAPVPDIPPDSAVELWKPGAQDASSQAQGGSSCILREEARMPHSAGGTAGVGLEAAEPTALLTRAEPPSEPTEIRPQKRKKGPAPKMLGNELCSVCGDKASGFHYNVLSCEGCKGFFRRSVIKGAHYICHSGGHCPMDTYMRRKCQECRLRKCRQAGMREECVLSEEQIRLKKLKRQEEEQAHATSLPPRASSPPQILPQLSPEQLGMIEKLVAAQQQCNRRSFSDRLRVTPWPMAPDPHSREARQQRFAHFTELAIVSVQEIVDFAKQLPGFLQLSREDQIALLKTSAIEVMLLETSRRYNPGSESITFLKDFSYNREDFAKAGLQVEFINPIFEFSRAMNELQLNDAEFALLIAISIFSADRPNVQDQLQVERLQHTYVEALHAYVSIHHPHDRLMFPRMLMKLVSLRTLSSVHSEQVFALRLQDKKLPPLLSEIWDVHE
Sequence of Hepatocyte nuclear factor 4-alpha (Homo sapiens) (P41235 whole entry, looked up, the tested form may be a part): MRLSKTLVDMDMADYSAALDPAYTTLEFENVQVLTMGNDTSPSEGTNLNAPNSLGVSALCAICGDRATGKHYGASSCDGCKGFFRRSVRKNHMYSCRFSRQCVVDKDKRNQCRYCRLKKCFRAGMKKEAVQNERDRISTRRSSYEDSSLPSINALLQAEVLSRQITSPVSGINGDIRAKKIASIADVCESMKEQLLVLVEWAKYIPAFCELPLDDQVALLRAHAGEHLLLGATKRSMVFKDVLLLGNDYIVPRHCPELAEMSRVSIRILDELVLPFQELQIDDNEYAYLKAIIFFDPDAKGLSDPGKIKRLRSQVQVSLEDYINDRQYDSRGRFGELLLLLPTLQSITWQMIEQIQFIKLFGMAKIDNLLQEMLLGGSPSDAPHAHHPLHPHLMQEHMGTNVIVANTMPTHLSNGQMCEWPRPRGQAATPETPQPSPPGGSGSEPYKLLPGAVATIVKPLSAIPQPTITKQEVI
Sequence of Bile acid receptor (Homo sapiens) (Q96RI1 whole entry, looked up, the tested form may be a part): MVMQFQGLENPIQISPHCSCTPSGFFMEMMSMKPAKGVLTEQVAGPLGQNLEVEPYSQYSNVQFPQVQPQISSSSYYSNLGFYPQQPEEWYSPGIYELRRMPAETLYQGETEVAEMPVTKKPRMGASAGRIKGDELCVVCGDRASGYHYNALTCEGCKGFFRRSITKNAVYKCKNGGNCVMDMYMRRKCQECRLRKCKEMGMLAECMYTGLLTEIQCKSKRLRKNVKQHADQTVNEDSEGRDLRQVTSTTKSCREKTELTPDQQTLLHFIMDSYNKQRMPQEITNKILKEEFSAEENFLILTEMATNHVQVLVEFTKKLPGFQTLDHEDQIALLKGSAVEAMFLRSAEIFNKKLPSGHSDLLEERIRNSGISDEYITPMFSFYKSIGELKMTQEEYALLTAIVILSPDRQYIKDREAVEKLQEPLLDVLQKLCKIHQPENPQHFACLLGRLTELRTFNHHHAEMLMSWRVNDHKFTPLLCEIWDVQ

Nc1ncnc2nc[nH]c12
inactive: [1] | [2] | [3]

CC(C)[N+](C)(CCOC(=O)C1c2ccccc2Oc2ccccc21)C(C)C
inactive: [1] | [4] | [3]

C=C(C)C1CC=C(C)CC1 (configuration not stated)
inactive: [4] | [5] | [6] | [7] | [3]

CCCCCCCCCC(C)=O
inactive: [8] | [4] | [6] | [7] | [3]

C=CCNCC=C
inactive: [8] | [2] | [6] | [7] | [3]

NNS(=O)(=O)c1ccc(Oc2ccc(S(=O)(=O)NN)cc2)cc1
inactive: [4] | [2] | [6] | [7] | [3]

Nc1ccnc(=O)[nH]1
inactive: [4] | [5] | [6] | [7]

Cc1c(C(=O)c2c[nH]n(C)c2=O)ccc(S(C)(=O)=O)c1C1=NOCC1
inactive: [4] | [5] | [6] | [7] | [3]

CC(C)COC(=O)CC(C(=O)OCC(C)C)S(=O)(=O)O (configuration not stated)
inactive: [8] | [4] | [7] | [3]

CC(CC=O)CC(C)(C)C (configuration not stated)
inactive: [8] | [4] | [7] | [3]

CC1=NN(c2ccc(S(=O)(=O)O)cc2)C(=O)C1N=Nc1ccccc1 (configuration not stated)
inactive: [4] | [5] | [6] | [7]

Cc1ccc(C)c(OCCCC(C)(C)C(=O)O)c1
inactive: [4] | [2] | [5] | [6] | [3]

Cc1cccc(C(C)(C)C)c1O
not listed: [1] | [4]
inactive: all other assays above

CCOC(=O)c1ccccc1C
inactive: [4] | [5] | [7] | [3]

Nc1ccc(Cl)c(N)c1
inactive: [8] | [5] | [6] | [7]

Cc1cc(C)c(C=O)c(C)c1
inactive: [4] | [2]

CCCCCCCCCC[N+](C)(CCCCCCCCCC)CCC[Si](OC)(OC)OC
active: [3] 15.9 µM
inactive: [4] | [2] | [7]

C=C[C@@]1(C)CC(=O)[C@]2(O)[C@@]3(C)[C@@H](O)CCC(C)(C)[C@@H]3[C@H](O)[C@H](OC(C)=O)[C@@]2(C)O1
active: [4] 0.973 µM
not listed: [1] | [8]
inactive: all other assays above

N#Cc1ccc(C2CCCc3cncn32)cc1 (configuration not stated)
inactive: [8] | [5] | [6] | [7] | [3]

Cc1ccc2c(c1)CCCN2
not listed: [1] | [4]
inactive: all other assays above

C=CC(=O)OCC(C)OCC(C)OCC(C)OC(=O)C=C (configuration not stated)
inactive: [4] | [5] | [6]
active: [3] 65.2 µM

CCCCCCCO
inactive: [8] | [5] | [6] | [7]

CCCC=C(C=O)CC
inactive: [4] | [2] | [5] | [7] | [3]

C=CC(=O)NC(C)(C)C
inactive: [4] | [2] | [5] | [7] | [3]

— PubChem BioAssay (EPA / NIEHS)
